Shown is part of a subset that was picked to be rich in hits.
VHR inh color = blocks the human dual specificity phosphatase VHR1. recombinant VHR phosphatase, colorimetric substrate read-out. inhibition, % at 20 µM. hit rate 0.7% among 50,000. P51452; in the data active = inhibition above about 60%
Target sequence (P51452 whole entry, looked up): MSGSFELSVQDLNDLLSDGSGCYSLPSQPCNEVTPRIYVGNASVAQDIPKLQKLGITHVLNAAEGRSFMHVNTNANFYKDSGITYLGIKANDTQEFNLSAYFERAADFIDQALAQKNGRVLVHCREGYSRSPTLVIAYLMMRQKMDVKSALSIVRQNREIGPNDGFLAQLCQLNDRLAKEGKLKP
The depositor's hits bear a star.

SMILES	VHR inh color
COc1cc(OC)c(/C=N/Nc2ccccc2[N+](=O)[O-])cc1Br	-6.4
CC(C)(C)c1ccc(/C=C2\NC(=S)N(c3ccccc3)C2=O)cc1	46.6
COc1cc(/C=C2/SC(=S)N(c3ccccc3)C2=O)ccc1OC(=O)c1ccc(F)cc1	-6.0
Cn1c(=O)c2c([nH]c(=S)n2Cc2ccccc2Cl)n(C)c1=O	95.4*
CCOc1cc(N2CCOCC2)c(OCC)cc1N	88.3*
O=c1c2ccccc2[nH]c(=S)n1Cc1ccccc1	-7.7
CN1C(=O)NC(=O)/C(=C\c2cc(Cl)c(O)c(Cl)c2)C1=O	5.3
Cc1cc(/C=N\Nc2ccc([N+](=O)[O-])cn2)c(C)n1-c1ccccc1F	-3.9
O=C(CN1CCN(C(c2ccccc2)c2ccccc2)CC1)Nc1ccc(F)cc1	-25.0
Cc1ccc(-n2cc(/C=c3\sc4nc5cc(C)c(C)cc5n4c3=O)cn2)cc1C	2.8
CC(=O)c1ccc(N2C(=O)C3C4C=CC(CC4)C3C2=O)cc1 (stereo not drawn)	-19.6
Cc1ccccc1OCC(=O)Nc1ccc(Br)cn1	-3.5
COc1cc(Cl)cc(/C=C2\C(=O)NC(=O)N(c3ccc(Br)c(C)c3)C2=O)c1O	-9.1
Cc1cc(/C=N/n2cnnc2)c(C)n1-c1ccc(F)cc1	-5.0
Cc1nn(C(=O)c2cccnc2)c(C)c1Sc1ccc([N+](=O)[O-])cc1	-6.4
O=C(COc1ccc2ccccc2c1)N1CCN(S(=O)(=O)c2ccc(Cl)cc2)CC1	-9.1
CCOC(=O)c1sc(N/N=C/c2cccc(O)c2)nc1C	96.7*
CCOC(=O)c1sc(NC(=O)c2ccccc2C)nc1C	-9.8
Cc1ccc(S(=O)(=O)N2CCN(C(=O)COc3ccc(Cl)cc3)CC2)cc1	86.7*
CCOC(=O)C1=NNC(C(=O)c2ccccc2)C1c1ccccc1 (stereo not drawn)	-0.3
COc1cccc2c1NC(c1cccc3ccccc13)C1CC=CC21 (stereo not drawn)	88.3*
Clc1ccccc1-c1nc(-c2ccccn2)no1	-0.1
COc1ccccc1C1Nc2ccccc2NC2=C1C(=O)CCC2 (stereo not drawn)	-3.2
COC(=O)c1ccc2c(c1)C1C=CCC1C(c1cccc3ccccc13)N2 (stereo not drawn)	47.1
O=C1CC(SC(=NCCc2ccccc2)Nc2ccc(F)cc2)C(=O)N1c1ccc(F)cc1 (stereo not drawn)	-8.5
SMILES	VHR inh color
CC(Oc1ccc2oc(-c3ccccc3)c(C(=O)O)c2c1)C(=O)O (stereo not drawn)	80.6*
O=C(O)COc1ccccc1/C=N/NC(=O)COc1c(Br)cc(Br)cc1Br	-3.2
CC1CN(Cc2ccccn2)CCC1=O (stereo not drawn)	110.9*
CCOc1ccc2oc(-c3ccccc3)c(C(=O)O)c2c1	-21.4
O=C(COc1ccc(Cl)cc1)N1CCN(C(=O)COc2ccc3ccccc3c2)CC1	1.8
Cc1ccc([N+](=O)[O-])cc1-c1ccc(/C=C2/C(=O)NN(c3ccc(Cl)cc3)C2=O)o1	74.4*
CC(NS(=O)(=O)c1ccc(F)cc1)c1ccccc1 (stereo not drawn)	6.7
CCOc1ccc(N2C(=O)/C(=C/c3ccco3)C(=O)NC2=S)cc1	80.1*
CCOc1ccc(N2C(=O)NC(=O)/C(=C\c3ccc(C)o3)C2=O)cc1	-0.1
Cc1ccc(N2NC(=O)/C(=C/c3ccc4c(c3)OCO4)C2=O)cc1C	-6.4
Cc1ccc(N2NC(=O)/C(=C\c3cccc([N+](=O)[O-])c3)C2=O)cc1	22.0
CCC1=NN2C(=N)/C(=C/c3ccc(-c4ccc(F)c(Cl)c4)o3)C(=O)N=C2S1	-34.0
CC(/C=C/c1ccccc1)=N\Nc1ccc([N+](=O)[O-])cc1[N+](=O)[O-]	-9.2
Cc1cc(Cl)ccc1OCC(=O)Nc1cccc(F)c1	-16.4
CCOC(=O)c1ccccc1NC(=O)/C=C/c1ccc(OC)c(Br)c1	-3.6
CCOC(=O)C1=NNC(C(=O)OCC)(C(=O)OCC)C1c1ccccc1 (stereo not drawn)	101.2*
COc1cccc(/C=C/c2nc3ccccc3c(=O)[nH]2)c1O	-31.9
O=C1NC(=S)N(c2cccc(Br)c2)C(=O)/C1=C/c1ccco1	88.6*
CCOC(=O)C1=C(O)/C(=C/c2ccc(C(C)(C)C)cc2)SC1=Nc1ccccc1	8.2
Cc1ccc(-n2c(C)cc(C=C3C(=O)NC(=S)NC3=O)c2C)cc1C	15.5
COc1ccc(/C=C2\SC(N3CCCCCC3)=NC2=O)cc1OC	9.2
Cc1ccccc1OC(=O)COc1ccc(Cl)cc1Cl	115.9*
COc1cccc(OCCOc2ccc(/C=N/n3cnnc3)cc2OC)c1	116.4*
CCOc1ccc(NC(=O)c2c(N)sc(-c3ccccc3)c2C)cc1	2.3
Cc1ccc(C(C)C)c(OCC(=O)Nc2ccc(Cc3ccncc3)cc2)c1	9.8
SMILES	VHR inh color
c1ccc(Nc2nc(-c3ccncc3)cs2)cc1	-20.2
CC1=C(C(=O)OCc2ccccc2)C(c2ccc([N+](=O)[O-])cc2)CC(=O)N1 (stereo not drawn)	-9.0
O=C1NC(=O)N(c2ccc(Cl)cc2)C(=O)/C1=C/c1ccc(Br)o1	13.8
CCOc1ccc(C(=S)N2CCOCC2)cc1	5.5
O=C(CN(c1cccc([N+](=O)[O-])c1)S(=O)(=O)c1ccccc1)NCCSc1ccccc1	-67.8
Cc1c(C(=O)OC(C)C)sc(NC(=O)/C=C/c2ccco2)c1C(N)=O	-16.5
CC1=C(C(=O)OCc2ccccc2)C(c2c(F)cccc2Cl)CC(=O)N1 (stereo not drawn)	112.1*
CCOC(=O)c1c(-c2ccccc2)oc2ccc(OC(C)C(=O)OCC)cc12 (stereo not drawn)	6.0
CCC(=O)Nc1ccc(NC(=O)COc2ccccc2)cc1	12.8
O=C1NC(=S)N(c2ccc(Br)cc2)C(=O)/C1=C/c1ccc(-c2ccc(C(=O)O)cc2)o1	78.5*
CN(C)c1ccc(/C=C/C=C/c2cc[n+](CCCS(=O)(=O)[O-])cc2)cc1	99.8*
Cc1cc(C)c2nc3s/c(=C/c4ccc(-c5cccc(Cl)c5)o4)c(=O)n3c2c1	-8.2
CCCC1=NN2C(=N)/C(=C/c3ccc(-c4ccc(F)cc4)o3)C(=O)N=C2S1	108.7*
COc1cc(CNCCc2ccc(Cl)cc2)cc(OC)c1OC	-2.8
O=c1oc(-c2cccc([N+](=O)[O-])c2)nc2ccc(Br)cc12	-7.7
CCOc1cc(/C=N/n2cnnc2)ccc1OCc1cccc2ccccc12	112.3*
Cc1ccc(S(=O)(=O)N/N=C/C=C/c2ccc(N(C)C)cc2)cc1[N+](=O)[O-]	-8.5
CCCC1CCc2c(sc(NC(=O)c3ccccc3F)c2C(N)=O)C1 (stereo not drawn)	-26.7
Cc1ccc(N2C(=O)/C(=C\c3ccc(-c4ccc(Cl)c(C(=O)O)c4)o3)C(=O)NC2=S)cc1	1.4
Cc1c(C=O)c2ccccc2n1Cc1ccccc1Cl	-4.2
O=C(/C=C/c1ccco1)c1cccs1	2.2
CCC1=NN2C(=N)/C(=C/c3ccc(-c4ccccc4[N+](=O)[O-])o3)C(=O)N=C2S1	-2.8
CC(C)=C1C(=O)NN(c2ccc(C)c(Cl)c2)C1=O	-0.1
CCOC(=O)C(=C/C=C1/Sc2ccccc2N1C)C(=O)OCC	-0.2
Cc1cc(=O)oc2c(C)c(OC(=O)c3ccccc3)ccc12	-19.3
SMILES	VHR inh color
CN1CCN(NC(=O)c2sc3ccccc3c2Cl)CC1	80.4
COc1ccc(-c2csc(Nc3ccccc3)n2)cc1	7.6
O=C(CN(Cc1ccccc1)S(=O)(=O)c1ccccc1)Nc1ccc(Cl)cc1Cl	-16.4
O=c1c2cnn(-c3ccccc3)c2nc(-c2ccccc2)n1-c1ccc(Br)cc1	-45.9
COc1cccc(N2C(=O)NC(=O)/C(=C/C=C/c3ccccc3[N+](=O)[O-])C2=O)c1	20.8
CCOC(=O)C(CCCCOc1ccccc1OC)C(=O)OCC	2.5
CN1C(=O)/C(=C\c2ccc([N+](=O)[O-])o2)SC1=S	-3.6
Cc1ccccc1NC(=O)c1ccc(OCC(C)C)cc1	1.5
Cc1ccc(N2NC(=O)/C(=C/c3ccc(-c4ccc5c(c4)COC5=O)o3)C2=O)cc1C	84.9*
CCN1C(C)=C(C(=O)OC)C(c2ccc([N+](=O)[O-])cc2)C(C(=O)OC)=C1C	-3.9
COc1ccccc1NC(=O)c1c(N)sc2c1CCC2	-10.8
c1ccc(OCCN2CCN(c3ncnc4c3cnn4-c3ccccc3)CC2)cc1	13.2
CCOC(=O)C1=NNC(C(=O)c2ccccc2)C1c1ccc(OC)cc1 (stereo not drawn)	2.6
CCOc1ccc(/C=N\NC(=O)c2ccc(Br)cc2)c(O)c1	3.2
